Bioassay records as filed in PubChem BioAssay.
Sampled rows, rich in hits. Any-hit rate of the full collection: about 21%.
Pf growth 96h – P. falciparum growth inhibition at 96 hours; P. falciparum luciferase reporter growth, 96 h; Potency, µM (series often up to 28.7 µM), hits mostly inhibitors; hit rate 6.9% among 320,000; AID 504834
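Parasite growth measured via integrated firefly luciferase reporter in P. falciparum. Infected erythrocytes at 2% hematocrit, 0.05% parasitemia final were treated 96 hours at 37 C under 5% CO2, and luminescence was read.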
CHX counter – counter-screen for Shiga toxin inhibitors: cycloheximide protein synthesis inhibition; cell reporter, cycloheximide protein synthesis inhibition counterscreen; hit rate 12% among 300,000; max response, %; in the data active = max response mostly above about 13%, no sharp cut-off; inactive = mostly below about 14%; also: read at 38.3 µM for the half of the compounds with a filed dose
Pf growth 48h – inhibits P. falciparum growth in the first generation, 48 h; P. falciparum luciferase growth in erythrocytes, 48 h; Potency, µM (series often up to 28.7 µM), actives largely listed as inhibitors; hit rate 5.9% among 310,000; AID 504832
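Read-out is firefly luciferase luminescence from an integrated reporter in P. falciparum, so falling signal marks reduced parasite growth. Infected erythrocytes were at 2% hematocrit and 0.1% parasitemia (final) in Albumax-supplemented RPMI 1640.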
HCMV inh – blocks human cytomegalovirus replication | hit rate 4.5% among 410,000 | HFF cells, HCMV-luciferase reporter, 72 h; stronger effect = lower value | activity change, negative = inhibition, % at 57.5 µM; in the data active = activity change below about -60%; inconclusive = no clear call, values can overlap the other calls; inactive = above about -39%
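Screen run at 2 compound doses on HFFs infected with reporter HCMV, MOI 1 PFU/cell. Luciferase activity from cell lysates at 72 h post infection gave inhibition relative to buffer-only and Salinomycin wells.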
Shiga inhibitor – Shiga toxin inhibition; Vero cells, Shiga toxin protein synthesis inhibition reporter; hit rate 9.2% among 290,000; AID 2315; inhibition, % at 38.7 µM; in the data active = inhibition mostly above about 28%, no sharp cut-off; inactive = mostly below about 43%
HCV inhibitor – blocks hepatitis C virus; Huh7.5.1 HCVcc-Cre infection, luciferase reporter, 44 h; Potency, µM (highest dose often 41.8 µM), actives largely listed as inhibitors; hit rate 3.4% among 340,000; AID 651820
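Antiviral activity was scored by luciferase reporter output from cells infected with HCVcc-Cre (~0.5 moi) in presence of compound, 44 h infection period, cells seeded 1,000/well 4 h prior.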
Hits are given with their value; n = inactive; u = inconclusive; x = not tested or not shown; [ ] = dose if it differs, or a comment. Unless noted, calls follow the shape of the dose curve; as a rule, active = well fitted inhibition curve with a large enough effect; inconclusive = small, poorly fitted or top-dose-only effect, or another doubt; inactive = no such curve, though single readings can be large or run the other way.

SMILES	Pf growth 96h	CHX counter	Pf growth 48h	HCMV inh	Shiga inhibitor	HCV inhibitor
O=C(N[C@@H](Cc1ccccc1)C(=O)OCc1ccccc1)c1nc[nH]c1C(=O)NC(c1ccccc1)c1ccccc1	9.3µM	n	1.3µM	n	n	n
COC(=O)c1cccc(C23CC4(C2)[C@H](CN(Cc2cccnc2)[C@@H]4c2ccccc2)C3c2ccc(C(F)(F)F)cc2)c1 (stereo partly drawn)	u	n	2.3µM	n	n	n
Cc1ccc(C(=O)c2c3ccccc3[n+]([O-])n2CCC(=O)O)cc1	n	x	n	n	x	n
O=C(NC1CCCCC1)C(=O)c1c[nH]c2ccccc12	n	32	n	n	69	n
CCC(=O)Oc1c(C(=O)CC)cc2c(C)cc(=O)oc2c1C	n	n	n	u	n	n
CC(C)CC(=O)NC(=S)Nc1ccccc1N1CCCC1	u	n	u	n	n	n
CC(=O)C1=C(C)N(Cc2ccc(Br)cc2)C(=S)NC1c1cccc(Cl)c1 (stereo not drawn)	x	x	x	n	x	x
COc1ccc2[nH]cc(S(=O)(=O)c3ccc(C(C)C)cc3)c(=O)c2c1	n	n	n	n	n	n
Cc1ccc(-c2csc(Nc3ccccn3)n2)cc1	u	35.0	n	n	x	n
Cn1c(N)c(C(=O)COC(=O)c2ccc(Cl)c(S(=O)(=O)N3CCCC3)c2)c(=O)n(C)c1=O	u	n	8.3µM	n	n	u
CN1c2ccccc2-c2nc(SCC(=O)Nc3ccccc3)ncc2S1(=O)=O	x	x	x	n	x	x
Cc1cc(C(=O)Nc2ccc(-n3c(C)nc4ccccc4c3=O)cc2)ccc1[N+](=O)[O-]	x	x	x	n	x	x
Oc1cccc(/C=C/c2ccc3cccc(O)c3n2)c1	n	37	n[0.00184 µM]	n	128	u
COc1cccc(CNS(=O)(=O)c2ccc3[nH]c4c(c3c2)CCCCC4)c1	x	x	x	n	x	x
CCOCN(C(=O)Cn1c(C)nc2ccccc21)c1c(C)cccc1CC	x	x	x	n	x	x
COc1ccc(O)c(/C=N/Nc2nc(C)cc(-c3ccccc3)n2)c1	x	x	x	n	x	4µM
S=C(NCc1ccccn1)NN=Cc1ccccn1	x	x	x	-99	x	u
COc1cc(OC)c(N(C)S(=O)(=O)c2cccc(C(=O)Nc3nnc(C4CC4)s3)c2)cc1Cl	u	n	13µM	n	n	n
Cc1ccc(C)c(NC(=O)CSc2nc(C)cs2)c1	u	x	n	n	x	n
O=C(N/N=C/c1ccc(O)c(O)c1O)/C(=C/c1ccc([N+](=O)[O-])cc1)NC(=O)c1ccccc1	9.3µM	n	x	n	n	6.3µM
CC[C@H](C)[C@@H]1NC(=O)[C@H]([C@@H](C)CC)NC(=O)[C@@H](CC(C)C)NC(=O)[C@H](Cc2ccccc2)NC(=O)[C@H](Cc2ccccc2)NC(=O)[C@@H]2CCCN2C(=O)[C@@H]2CCCN2C(=O)[C@H](C(C)C)NC(=O)[C@H](CC(C)C)NC1=O	x	x	x	-80	x	n
CC(Sc1nnc(-c2ccccc2)c(-c2ccccc2)n1)C(=O)NCC1CCCO1 (stereo not drawn)	x	x	x	n	x	n
COc1cccc(CNC(=O)C(Cc2ccccc2)NS(=O)(=O)c2ccc3c(c2)CCN3C(C)=O)c1 (stereo not drawn)	x	x	x	n	x	x
CCOc1ccc(CN(C)C(=O)c2ccc3c(c2)NC(=O)C(C)S3)cc1OC (stereo not drawn)	u	x	u	n	x	13µM
COc1ccc(-c2noc(N3CCC(C(=O)Nc4ccccc4OC)CC3)n2)cc1	n	n	u	u	n	u
SMILES	Pf growth 96h	CHX counter	Pf growth 48h	HCMV inh	Shiga inhibitor	HCV inhibitor
COc1cccc(/C=C/c2ccc3cccc(O)c3n2)c1	n	47	n	-95	121	u
COc1ccc(-c2nc3scc(CCNS(=O)(=O)c4ccccc4F)n3n2)cc1	x	x	x	n	x	x
CN(c1nnc(NC(=O)Nc2ccccc2C(F)(F)F)s1)C1CCCCC1	x	x	x	n	x	x
CCOC(=O)c1sc(NC(=O)CNCc2cccnc2)c(C(=O)OCC)c1C	u	n	u	-62.0	n	n
CCNC(=O)N1c2ccc(OCC)cc2C(C)=CC1(C)C	x	n	n	n	n	n
CC1(C)CC(=O)C(C=NCCc2ccccn2)=C(O)C1	x	n	n	n	n	n
CN(C(=O)c1nc(-c2cccc(F)c2)n2c1CCCCC2)c1ccccc1F	x	x	x	-62	x	x
CCOC(=O)c1c(CSc2ccsc2)n(C)c2cc(Br)c(O)c(CN(C)C)c12	u	n	u	n	n	u
Cc1cccc(NS(=O)(=O)c2ccc(-c3cnc(C4CC4)o3)cc2)c1C	6.6µM	n	u	u	n	u
COc1cc(C(=O)NCCN2C(=O)S/C(=C\c3cccs3)C2=O)cc(OC)c1OC	n	n	n	n	n	u
COC(=O)c1nn(-c2ccc3c(c2)CCN3C(C)=O)cc1O	n	n	1.31µM	u	n	n
Cc1cccc(NS(=O)(=O)c2ccc(C)c(C(=O)NCC(c3cccs3)N3CCOCC3)c2)c1 (stereo not drawn)	x	x	x	n	x	n
CC1CCc2[nH]c3ccc(C(=O)N(C)CC(=O)Nc4ccccc4Cl)cc3c2C1 (stereo not drawn)	n	x	u	n	x	u
CCOC(=O)c1c(C)n(-c2ccccc2)c2ccc(OC(=O)c3ccccc3)cc12	x	x	x	n	x	x
CC(C)Cc1ccc(/C=C/C(=O)NC2CC2)cc1	2.1µM	71	u	n	112	n
CCOC(=O)c1c(CN2CCCCC2)n(C)c2cc(Br)c(OC)cc12	3.29µM	n	u	n	n	u
CN(C)CCNC(=O)c1cccc2[nH]c(-c3ccncc3)nc12	x	x	x	-99.9	x	u
CCN(CC)CCN1CNC(=S)N(c2ccccc2OC)C1	n	n	n	-64.8	n	n
Cc1noc(NC(=O)c2ccc(Cl)cc2)c1Cl	n	44.5	n	n	66.1	n
COC(=O)N/N=C/c1cn(Cc2ccccc2F)c2ccccc12	n	n	n	n	n	n
O=C(NCCc1ccccc1)c1cccc(Br)c1	n	39.0	n	n	78.9	n
O=C(Nc1ccc2oc(-c3ccc(Cl)cc3)nc2c1)c1ccc2ccccc2c1	x	x	x	n	x	x
COc1cc(/C=C(\C#N)c2nc3ccccc3[nH]2)ccc1Oc1ccc([N+](=O)[O-])cn1	4.1µM	23	5.9µM	n	n	0.89µM
CC(C)NC(=O)CCCOc1ccc(Cl)cc1Cl	10µM	34	x	n	n	n
O=C(Cn1c(=O)oc2ccc(Cl)cc21)NC1CCCCC1	9.3µM	n	n	u	n	n
SMILES	Pf growth 96h	CHX counter	Pf growth 48h	HCMV inh	Shiga inhibitor	HCV inhibitor
COc1ccc(C(=O)NC2CCN(CC(=O)Nc3c(C)cccc3C)CC2)cc1OC	n	n	n	n	x	n
FC(F)(F)c1cc(-c2ccccc2)nc(-n2cc(Cl)cn2)n1	u	n	u	-60	n	u
Cc1ccc(C)c(NC(=O)c2cc(-c3cc(C)ccc3O)n[nH]2)c1	u	59	n	n	76	n
CN(CC(=O)Nc1ccc(F)cc1)C(=O)C1CC(=O)N(Cc2ccccc2)C1 (stereo not drawn)	n	n	n	n	n	n
O=C(Nc1ccccc1NC(=O)c1ccc(F)cc1)c1ccc(F)cc1	u	n	n[0.00184 µM]	n	n	n
CC1=C(C(=O)Nc2ccccc2C)C(c2ccccn2)n2ncnc2N1 (stereo not drawn)	x	x	x	n	x	x
O=C(NC(=S)NCCSc1ccccc1)c1cccnc1	n	27	n	n	37	n
